From PubChem BioAssay
LGR2 antag: Drosophila LGR2 receptor signaling inhibition; HEK293 LGR2, CRE-luciferase, bursicon-stimulated, 4 h; AID 720647; 380,000 tested, 0.35% active; inhibition, % at 9.99 µM;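 active means drop in luminescence signal, shown as inhibition above about 50% in the replicate tests, limit read from the data, passing the limit was not always enough; inconclusive means probably only some replicates passing the limit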;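 further: agonist challenge used bursicon conditioned medium at about half maximal strength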
PGC1a acetyl inh: PGC1a acetylation modulation, inhibitor mode | 350,000 tested, 0.17% active | inhibition, % at 15.6 µM | U2OS PGC1a acetylation, AlphaScreen anti-acetyl-lysine; with virally co-expressed GCN5 acetyltransferase;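 active means every replicate shows inhibition of at least 40%; inconclusive means mean inhibition at least 40% but some replicate below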;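 further: 0% = neutral control wells and 100% = positive control wells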
PAX8 reporter: PAX8 transcriptional activity inhibition. RMG-I TPO-luciferase reporter, SteadyGlo, 24 h. inhibition, % at 12.6 µM. 360,000 tested, 1.2% active. AID 652154;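 active means mean replicate inhibition at least 60% with every replicate also reaching 60%; inconclusive means only one of the two criteria is met; inactive means mean below 60% and not all replicates reaching 60%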;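 further: luciferase light reporting Pax8 driven TPO promoter activity; plate controls were median of neutral control wells for no effect and mitoxantrone controls for full effect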
EBV LMP1 NFkB: reduces LMP1-driven NF-kappaB luciferase signal; 350,000 tested, 0.69% active; inhibition, % at 12.5 µM; LMP1-induced NF-kappaB luciferase reporter cells, luminescence; in the data active means inhibition above about 41%; inconclusive means no clear call, values can overlap the other calls;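 further: 0% = neutral control wells and 100% = reference inhibitor control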
MITF TRPM1 inh: MITF TRPM1 promoter inhibition in SK-MEL-5 cells | SK-MEL-5 TRPM1 promoter luciferase, 24 h | inhibition, % at 12.5 µM | 330,000 tested, 0.83% active;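 active means mean inhibition across replicates of 60% or more, whatever share of single replicates reaches that level; inconclusive means some that reach 60%, reason not given; inactive means mean inhibition across replicates below 60%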
EWS-Fli inh: EWS/Fli transcriptional activity inhibition; inhibition, % at 12.6 µM; 350,000 tested, 0.67% active; A673 NR0B1-luciferase reporter, viability-normalised;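 active means mean inhibition of at least 50% after viability correction, with every replicate also passing that limit; inconclusive means mean reaches 50% but only one of two replicates passes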;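 further: firefly luciferase signal divided by Alamar Blue viability fluorescence both relative to DMSO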
Starred values were filed as active, the others as inactive; ? = inconclusive; / = no result shown; ! = not confirmed by another sample. A selection: hits, their analogues and other compounds. The true share with any hit is near 2.2%.

SMILES | LGR2 antag | PGC1a acetyl inh | PAX8 reporter | EBV LMP1 NFkB | MITF TRPM1 inh | EWS-Fli inh
O=C1C=C(Nc2ccc(F)cc2)c2ccccc2C1=O | -42 | 10 | -82 | -8 | 97* | -52
Nc1ccn([C@@H]2O[C@H](CO)[C@@H](O)[C@H]2O)c(=O)n1 | 2 | 3 | -14 | 4 | -10 | 5
Cc1noc(C)c1S(=O)(=O)Nc1ccc2c(c1)C(=O)N([C@@H](C)CO)C[C@H](C)[C@H](CN(C)C(=O)Nc1ccc(C(F)(F)F)cc1)OCCCC[C@H](C)O2 | 40 | 5 | 89* | / | / | -12
Cc1ccc(CSc2nnc(SCC(=O)N/N=C/c3ccc(C(=O)O)cc3)s2)cc1 | 67* | -2 | -14 | -6 | -5 | 60*
O=C(Cn1cnc2c(NCc3ccccc3)ncnc21)NCc1ccccc1 | 7 | 7 | 18 | -9 | 38 | 56*
CC(C)C#Cc1cnc2c(c1)C(=O)N([C@H](C)CO)C[C@@H](C)[C@H](CN(C)C(=O)Cc1ccncc1)O2 | 8 | -3 | 0 | / | / | 0
Cc1oc(=O)c(NC(=O)c2ccccc2)cc1C(N)=O | 5 | -2 | 13 | -11 | 6 | -13
COc1cccc(/C=N/Nc2ncnc3scc(-c4ccccc4)c23)c1O | 23 | / | 76* | 81* | 70* | /
O=C(Nc1ccc(-n2cnnn2)cc1)c1cn2ccccc2n1 | -32 | 1 | -93 | -21 | -65 | -73
COc1ccc(CN(C)C[C@@H]2OCCCC[C@H](C)Oc3ccc(NC(=O)Nc4ccc(F)cc4)cc3C(=O)N([C@H](C)CO)C[C@@H]2C)cc1 | 12 | 10 | 54 | / | / | -5
Cc1cc2ncc(-c3ncc(C(F)(F)F)cc3Cl)cn2n1 | / | 16 | / | 37 | -7 | 54*
C#CCN(C[C@@H]1[C@@H](OC(=O)NCc2ccccc2)[C@@H](OC(=O)NCc2ccccc2)CN(C(=O)OC(C)C)N1C(=O)OC(C)C)S(=O)(=O)c1ccc(C)cc1 | 2 | 11 | 35 | -25 | / | 10
COCC(=O)Nc1ccc2c(c1)OC[C@H](C)N(C(=O)c1cccnc1)C[C@H](C)[C@@H](OC)CN(C)C2=O | 1 | 1 | / | / | / | -4
COc1cccc(S(=O)(=O)N2CC3(CCN(C)CC3)c3c([nH]c4cc(OC)ccc34)[C@H]2CO)c1 | 7 | 3 | -5 | / | / | 3
CC1(C(=O)N/N=C/c2ccc([N+](=O)[O-])o2)CC1(Br)Br (configuration not stated) | 1 | / | 9 | -15 | 74* | 15
CCOC(=O)COc1ccc(/C=C/[N+](=O)[O-])c(OCC(=O)OCC)c1 | 12 | -77 | / | 7 | 92* | /
O=C(Nc1ccc(F)cc1)Nc1ccc2c(c1)[C@H]1C[C@H](CC(=O)N3CCOCC3)O[C@@H](CO)[C@H]1O2 | -20 | -5 | -5 | / | / | -1
C[C@@H]1CN([C@H](C)CO)C(=O)c2cccc(N(C)C)c2O[C@@H]1CN(C)Cc1ccccc1 | -4 | 12 | 3 | / | / | -5
CN(C)CC(=O)N[C@H]1CC[C@H](CC(=O)NCc2ccccc2F)O[C@@H]1CO | -2 | 3 | -6 | / | / | -7
O=C1C(Br)=C(c2ccccc2)C(c2ccccc2)=C1c1ccccc1 | / | -4 | / | 4 | 80* | /
COc1ccc([C@H]2N[C@]3(CCCN(Cc4ccco4)C3=O)[C@H]3C(=O)N(Cc4ccccc4)C(=O)[C@@H]23)cc1 | -2 | -7 | -18 | 46* | / | -29
OCC1OC(n2cnc3c(NCCc4ccccc4)ncnc32)C(O)C1O (configuration not stated) | -38 | -1 | -22 | 7 | -43 | -24
Cn1nnnc1Sc1c(Cl)cccc1[N+](=O)[O-] | 5 | -2 | -5 | -4 | 30 | /
COc1ccc(-c2cc(C(F)(F)F)n3nc(C(=O)Nc4cc(C)on4)cc3n2)cc1OC | / | 6 | / | -5 | 1 | /
C[C@@H]1CN([C@@H](C)CO)C(=O)c2cc(C#CCN(C)C)cnc2O[C@@H]1CN(C)Cc1cccc(C(=O)O)c1 | 9 | 4 | / | / | / | -14
SMILES | LGR2 antag | PGC1a acetyl inh | PAX8 reporter | EBV LMP1 NFkB | MITF TRPM1 inh | EWS-Fli inh
COc1ccc(NC(=O)N(C)C[C@H]2Oc3ccc(N(C)C)cc3CC(=O)N([C@H](C)CO)C[C@@H]2C)cc1 | -2 | -4 | -12 | / | / | /
CCNC(=O)[C@H]1[C@H](CO)[C@H]2Cn3c(ccc(-c4ccccc4)c3=O)[C@@H]1N2C(=O)C1CC1 | 6 | / | -1 | / | / | -10
CCCn1c(CC)nc([N+](=O)[O-])c1S(=O)(=O)c1ccccc1 | / | -39 | 82* | 7 | ? | /
CO[C@@H]1CN(C)C(=O)c2ccc(NC(=O)C3CCCCC3)cc2OC[C@H](C)NC[C@H]1C | -2 | / | 2 | / | / | -5
CC(C)(C)c1ccc(-n2nc(C#N)c(Cl)cc2=O)cc1 | 101* | 82* | 112* | 4 | 98* | 58*
CC(C)c1ccc(OCCCN2CCC(C(O)(c3ccccc3)c3ccccc3)CC2)cc1 | 103* | / | 53 | / | / | 33
O=c1c2c(-c3ccccc3)csc2nc2c3ccccc3c(NCCN3CCOCC3)nn12 | 64* | / | 20 | -46 | 6 | 0
C[C@@H]1CN([C@H](C)CO)C(=O)c2cc(C#CC(C)(C)O)cnc2O[C@@H]1CN(C)C(=O)C1CCOCC1 | 3 | 1 | / | / | / | 0
O=C(Nc1cccc2c1CCCC2)c1cc([N+](=O)[O-])ccc1Cl | / | -37 | / | 54* | -14 | /
C[C@H]1CN([C@@H](C)CO)C(=O)Cc2cc(NC(=O)Nc3ccc(C(F)(F)F)cc3)ccc2O[C@@H]1CN(C)S(=O)(=O)c1ccc(F)cc1 | 14 | -9 | 14 | / | / | -4
CCCNC(=O)N1CC2(CCN(Cc3cccc(F)c3)CC2)c2c([nH]c3cc(OC)ccc23)[C@@H]1CO | 21 | / | / | / | / | 34
O=C(CCC1CCN(Cc2ccccc2Cl)CC1)NC1CC1 | -13 | 95* | 14 | 2 | 9 | -28
CC(C)C#Cc1ccc([C@@H]2[C@H](CO)N3C(=O)CN(C(=O)NC4CCCC4)C[C@@H]23)cc1 | -5 | 107* | -9 | / | / | -2
COc1cc2nc(SCC(=O)NCc3ccco3)n(Cc3ccc(Cl)cc3)c(=O)c2cc1OC | / | -2 | -12 | 12 | 62* | /
CO[C@@H]1CN(C)C(=O)c2cc(NC(=O)c3ccno3)ccc2OC[C@H](C)N(S(C)(=O)=O)C[C@@H]1C | -5 | 1 | -14 | / | / | 25
COc1ccc(S(=O)(=O)N(C)C[C@@H]2OCCCC[C@H](C)Oc3ccc(NC(=O)Nc4ccc(C(F)(F)F)cc4)cc3C(=O)N([C@H](C)CO)C[C@H]2C)cc1 | 2 | -18 | 79*! | 9 | / | 18
Cc1ccc(SCc2[nH]nc3c2C(c2ccc(C)o2)C(C#N)=C(N)O3)cc1 (configuration not stated) | 4 | / | / | 66* | -10 | 7
